Test results taken from PubChem BioAssay AID1159580 (chemical genetic matrix, 2015).
About 2,000 (36%) of roughly 5,500 compounds were called active. Inconclusive results (about 18%) are left out. Rule as the data show it: active = normalized growth mostly below about 0.91 (no sharp cut-off); inconclusive = no clear call, values can overlap the other calls; inactive = mostly above about 0.92. This is one part of the list.

Experiment: chemical genetic growth profiling, strain panel (AID 1159580);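 also: tested at 20 µM; growth read once vehicle control cultures reached saturation at 30 °C; 1 = growth at the plate median or of vehicle wells; lower values mean less growth of the strain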
Details: growth OD

Measured: normalized growth

CSc1nc(NC(C)C)nc(NC(C)C)n1
active: S. cerevisiae deletion strains, locus YLR262C, strain YPT6 (second series), active compounds read low 0.856
inactive: S. cerevisiae deletion strains, locus YJR075W, strain HOC1, active compounds read low 1.02 | S. cerevisiae deletion strains, locus YKL009W, strain mrt4, active compounds read low 1.03 | S. cerevisiae deletion strains, locus YKL068W, active compounds read low 1 | S. cerevisiae deletion strains, locus YKL085W, strain MDH1 (second series), active compounds read low 1.01 | S. cerevisiae deletion strains, locus YKL085W, strain MDH1, active compounds read low 1.01 | S. cerevisiae deletion strains, locus YKL160W, strain elf1, active compounds read low 0.979 | S. cerevisiae deletion strains, locus YKL190W, strain CNB1, active compounds read low 1.02 | S. cerevisiae deletion strains, locus YKR001C, strain vps1, active compounds read low 1.03 | S. cerevisiae deletion strains, locus YKR026C, strain gcn3, active compounds read low 0.973 | S. cerevisiae deletion strains, locus YKR091W, strain srl3, active compounds read low 0.973 | S. cerevisiae deletion strains, locus YLL001W, strain dnm1, active compounds read low 0.979 | S. cerevisiae deletion strains, locus YLL026W, active compounds read low 0.975 | S. cerevisiae deletion strains, locus YLL041C, strain sdh2, active compounds read low 0.983 | S. cerevisiae deletion strains, locus YLR027C, strain aat2, active compounds read low 0.967 | S. cerevisiae deletion strains, locus YLR039C, strain RIC1, active compounds read low 0.987 | S. cerevisiae deletion strains, locus YLR058C, strain SHM2, active compounds read low 1.01 | S. cerevisiae deletion strains, locus YLR102C, strain apc9, active compounds read low 1 | S. cerevisiae deletion strains, locus YLR113W, strain HOG1, active compounds read low 0.993 | S. cerevisiae deletion strains, locus YLR221C, strain rsa3, active compounds read low 0.971 | S. cerevisiae deletion strains, locus YLR258W, strain gsy2, active compounds read low 0.964 | S. cerevisiae deletion strains, locus YLR262C, strain YPT6, active compounds read low 1.03 | S. cerevisiae deletion strains, locus YLR268W, strain sec22, active compounds read low 1.01 | S. cerevisiae deletion strains, locus YLR320W, strain mms22, active compounds read low 0.961 | S. cerevisiae deletion strains, locus YLR330W, strain CHS5, active compounds read low 1.01 | S. cerevisiae deletion strains, locus YLR342W, strain FKS1 (second series), active compounds read low 0.974 | S. cerevisiae deletion strains, locus YLR342W, strain FKS1, active compounds read low 0.958 | S. cerevisiae deletion strains, locus YLR357W, strain rsc2, active compounds read low 0.923 | S. cerevisiae deletion strains, locus YLR370C, strain arc18, active compounds read low 0.969 | S. cerevisiae deletion strains, locus YLR371W, strain rom2, active compounds read low 0.999 | S. cerevisiae deletion strains, locus YLR384C, strain iki3, active compounds read low 0.972 | S. cerevisiae deletion strains, locus YLR418C, strain cdc73, active compounds read low 1.04 | S. cerevisiae deletion strains, locus YML016C, strain PPZ1, active compounds read low 0.989 | S. cerevisiae deletion strains, locus YML032C, strain rad52, active compounds read low 1.03 | S. cerevisiae deletion strains, locus YML120C, strain ndi1, active compounds read low 0.966 | S. cerevisiae deletion strains, locus YML124C, strain tub3, active compounds read low 1.02 | S. cerevisiae deletion strains, locus YMR058W, strain fet3, active compounds read low 0.97 | S. cerevisiae deletion strains, locus YMR078C, strain ctf18, active compounds read low 1.02 | S. cerevisiae deletion strains, locus YMR125W, strain sto1, active compounds read low 0.958 | S. cerevisiae deletion strains, locus YMR129W, active compounds read low 0.973 | S. cerevisiae deletion strains, locus YMR205C, strain PFK2, active compounds read low 0.944 | S. cerevisiae deletion strains, locus YMR223W, strain ubp8, active compounds read low 1.01 | S. cerevisiae deletion strains, locus YMR231W, strain pep5, active compounds read low 0.973 | S. cerevisiae deletion strains, locus YMR263W, strain SAP30, active compounds read low 1.02 | S. cerevisiae deletion strains, locus YMR307W, strain GAS1, active compounds read low 1.05 | S. cerevisiae deletion strains, locus YNL067W, strain RPL9B, active compounds read low 0.999 | S. cerevisiae deletion strains, locus YNL071W, strain lat1, active compounds read low 0.978 | S. cerevisiae deletion strains, locus YNL128W, strain TEP1, active compounds read low 1.01 | S. cerevisiae deletion strains, locus YNL153C, strain GIM3, active compounds read low 1 | S. cerevisiae deletion strains, locus YNL183C, strain NPR1, active compounds read low 0.969 | S. cerevisiae deletion strains, locus YNL209W, strain ssb2, active compounds read low 0.987 | S. cerevisiae deletion strains, locus YNL233W, strain BNI4, active compounds read low 1.02 | S. cerevisiae deletion strains, locus YNL248C, strain rpa49, active compounds read low 0.979 | S. cerevisiae deletion strains, locus YNL250W, strain rad50, active compounds read low 1.01 | S. cerevisiae deletion strains, locus YNL271C, strain bni1, active compounds read low 1.01 | S. cerevisiae deletion strains, locus YNL298W, strain CLA4, active compounds read low 1 | S. cerevisiae deletion strains, locus YNL307C, strain MCK1, active compounds read low 1.01 | S. cerevisiae deletion strains, locus YNL322C, strain KRE1 (second series), active compounds read low 0.962 | S. cerevisiae deletion strains, locus YNL322C, strain KRE1, active compounds read low 1.01 | S. cerevisiae deletion strains, locus YNR049C, strain mso1, active compounds read low 0.953 | S. cerevisiae deletion strains, locus YNR052C, strain pop2, active compounds read low 1.02 | S. cerevisiae deletion strains, locus YOL006C, strain TOP1, active compounds read low 1.02 | S. cerevisiae deletion strains, locus YOL012C, strain htz1 0.96 | S. cerevisiae deletion strains, locus YOL147C, strain pex11, active compounds read low 1.02 | S. cerevisiae deletion strains, locus YOR001W, strain rrp6, active compounds read low 0.98 | S. cerevisiae deletion strains, locus YOR061W, strain CKA2, active compounds read low 1 | S. cerevisiae deletion strains, locus YOR069W, strain VPS5, active compounds read low 1.01 | S. cerevisiae deletion strains, locus YOR070C, strain gyp1, active compounds read low 0.962 | S. cerevisiae deletion strains, locus YOR080W, strain dia2, active compounds read low 0.963 | S. cerevisiae deletion strains, locus YOR083W, strain WHI5, active compounds read low 0.969 | S. cerevisiae deletion strains, locus YOR106W, strain vam3, active compounds read low 0.956 | S. cerevisiae deletion strains, locus YOR136W, strain idh2, active compounds read low 1.03 | S. cerevisiae deletion strains, locus YOR144C, strain elg1, active compounds read low 1.01 | S. cerevisiae deletion strains, locus YOR184W, strain ser1, active compounds read low 1.03 | S. cerevisiae deletion strains, locus YOR231W, strain MKK1, active compounds read low 1.03 | S. cerevisiae deletion strains, locus YOR265W, strain rbl2, active compounds read low 0.962 | S. cerevisiae deletion strains, locus YOR270C, strain vph1, active compounds read low 0.934 | S. cerevisiae deletion strains, locus YOR290C, strain snf2, active compounds read low 0.95 | S. cerevisiae deletion strains, locus YOR316C, strain cot1, active compounds read low 1.01 | S. cerevisiae deletion strains, locus YPL051W, strain arl3, active compounds read low 0.963 | S. cerevisiae deletion strains, locus YPL055C, strain LGE1, active compounds read low 1.04 | S. cerevisiae deletion strains, locus YPL078C, strain atp4, active compounds read low 0.969 | S. cerevisiae deletion strains, locus YPL106C, strain sse1, active compounds read low 0.986 | S. cerevisiae deletion strains, locus YPL240C, strain hsp82, active compounds read low 0.966 | S. cerevisiae deletion strains, locus YPL241C, strain CIN2, active compounds read low 1.01 | S. cerevisiae deletion strains, locus YPL256C, strain CLN2, active compounds read low 1.04 | S. cerevisiae deletion strains, locus YPR119W, strain clb2, active compounds read low 1.02 | S. cerevisiae deletion strains, locus YPR141C, strain kar3, active compounds read low 1.02 | S. cerevisiae deletion strains, locus YPR163C, strain tif3, active compounds read low 1.02 | S. cerevisiae deletion strains, locus YPR167C, strain met16, active compounds read low 1.01 | S. cerevisiae deletion strains, strain wtn01, active compounds read low 1.01 | S. cerevisiae strains, strain wild type, active compounds read low 1.01
